According to the supplement of paper PMC6522484:
± gives the standard deviation of the averaged measurements.

Experiments:
DLD1 [1] = test: cell viability (CellTiter-Glo) relative to plate median (fraction of plate median); higher = more viable cells; conditions: 5 µM; treatment time 24 h; reporter: 7TFP
Procedure, shortened: (§1)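 Colorectal cancer cell lines stably transduced with lentiviral TCF/Wnt firefly luciferase reporters (7TFP or TCF4/Wnt) were seeded in 384-well plates. 24 h later they received library compounds at a final 5 µM for 24 h. Parallel plates were read for firefly luciferase or CellTiterGlo luminescence on a Tecan F500 reader. Each well's signal was normalised to the plate median (webcellHTS2, additive, no log transformation), and the mean of two independent replicates is reported.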

HCT116 = test: as above; conditions: 5 µM; treatment time 24 h; reporter: TCF4/Wnt
Procedure, shortened: as §1

SW480 [2] = test: as above; conditions: 5 µM; treatment time 24 h; reporter: 7TFP
Procedure, shortened: as §1

DLD1 [3] = test: TCF/Wnt firefly luciferase reporter signal relative to plate median (fraction of plate median); higher = higher Wnt reporter signal; conditions: 5 µM; treatment time 24 h; reporter: 7TFP
Procedure, shortened: as §1

SW480 [4] = test: as above; conditions: 5 µM; treatment time 24 h; reporter: 7TFP
Procedure, shortened: as §1

Structure (SMILES)	cell viability (DLD1 [1])	cell viability (HCT116)	cell viability (SW480 [2])	TCF/Wnt firefly luciferase reporter signal (DLD1 [3])	TCF/Wnt firefly luciferase reporter signal (SW480 [4])
CC(=O)c1ccc[nH]1	0.992 ± 0.04	1.03 ± 0.048	1.025 ± 0.0071	0.87 ± 0.23	0.798 ± 0.14
C#CC1(O)CC[C@H]2[C@@H]3CCC4=CC(=O)CC[C@@H]4[C@H]3CC[C@@]21CC (mixture of isomers)	0.925 ± 0.0014	0.875 ± 0.018	0.957 ± 0.026	1.14 ± 0.028	1.14 ± 0.035
Cc1cccc(Nc2cc(Cl)nc(SCC(=O)O)n2)c1C	0.964 ± 0.021	0.999 ± 0.044	0.9325 ± 0.0064	1.09 ± 0.014	1.085 ± 0.0071
O=c1cc(-c2ccc(O)cc2)oc2cc(O[C@@H]3O[C@H](CO)[C@@H](O)[C@H](O)[C@H]3O)cc(O)c12	0.924 ± 0.044	1.06 ± 0.093	1 ± 0.038	1.02 ± 0.059	1.07 ± 0.078
CC(C)CCCC(C)C1CCC2C3=CCC4CC(O)CCC4(C)C3CCC21C (stereo not given)	1.05 ± 0.064	1.07 ± 0.11	1.02 ± 0.043	0.891 ± 0.083	0.897 ± 0.12
CC(CN(C)C)CN1c2ccccc2Sc2ccccc21 (stereo not given)	1 ± 0.12	1.02 ± 0.065	1.06 ± 0.057	0.997 ± 0.15	1.08 ± 0.071
CCCCC(CC)CN=C(N)N=C(N)NCCCCCCNC(N)=NC(N)=NCC(CC)CCCC (stereo not given)	0.971 ± 0.0057	0.924 ± 0.045	1.02 ± 0.014	1.14 ± 0.028	1.1 ± 0.085
C[C@]12CC[C@@H]3c4ccc(O)cc4CC[C@H]3[C@@H]1C[C@@H](O)[C@@H]2O	1.03 ± 0.035	1.05 ± 0.057	1 ± 0.035	1.07 ± 0.085	1.16 ± 0.071
COC1=CC(=O)C[C@@H](C)[C@]12Oc1c(Cl)c(OC)cc(OC)c1C2=O	0.937 ± 0.055	1.02 ± 0.057	0.865 ± 0.038	0.929 ± 0.094	0.89 ± 0.17
COc1c(-c2coc3cc4c(cc3c2=O)CC(O)C(C)(C)O4)ccc2c1C=CC(C)(C)O2 (stereo not given)	0.973 ± 0.081	0.973 ± 0.12	1.02 ± 0.079	0.869 ± 0.0014	0.946 ± 0.077
Cc1nnc(NS(=O)(=O)c2ccc(N)cc2)s1	1.01 ± 0.016	1.04 ± 0.028	1.01 ± 0.15	0.957 ± 0.04	0.981 ± 0.056
CCCCNC(=O)NS(=O)(=O)c1ccc(C)cc1	0.85 ± 0.14	0.982 ± 0.054	0.987 ± 0.033	0.931 ± 0.097	1.005 ± 0.0071
C=C[C@H]1CN2CC[C@H]1C[C@@H]2[C@@H](O)c1ccnc2ccc(OC)cc12	0.963 ± 0.052	0.966 ± 0.042	0.977 ± 0.047	1.21 ± 0.14	0.933 ± 0.021
CCCCC(CC)CN1CN(CC(CC)CCCC)CC(C)(N)C1 (stereo not given)	0.96 ± 0.071	0.988 ± 0.032	0.985 ± 0.0028	1.01 ± 0.048	0.997 ± 0.018
O=C(O)c1cccnc1	1.05 ± 0.042	1.01 ± 0.11	1.06 ± 0.05	0.969 ± 0.039	0.976 ± 0.062
O=C(O)CCC(=O)OC[C@@H](NC(=O)C(Cl)Cl)[C@H](O)c1ccc([N+](=O)[O-])cc1	1 ± 0.12	0.895 ± 0.04	0.977 ± 0.027	0.838 ± 0.044	0.97 ± 0.022
C[C@@H]1CC(=O)c2c(ccc3c2C(=O)c2cccc(O)c2C3=O)C1 [Ochromycinone (Isoform C, Compound ID 7613)]	1.02 ± 0.091	1.08 ± 0.099	1.1 ± 0.064	1.09 ± 0.13	1.04 ± 0.11
Nc1ccccc1C(=O)CC(N)C(=O)O (stereo not given)	1.01	1.05 ± 0.1	0.994 ± 0.023	1.31 ± 0.05	1.08 ± 0.014
C=CC1=C(C(=O)O)N2C(=O)[C@@H](NC(=O)/C(=N\O)c3csc(N)n3)[C@H]2SC1	0.911 ± 0.11	1.04 ± 0.1	0.963 ± 0.025	0.941 ± 0.052	0.969 ± 0.072
CC(=O)OCC(CCn1cnc2cnc(N)nc21)COC(C)=O	0.9935 ± 0.0021	0.97 ± 0.04	0.9805 ± 0.0092	0.984 ± 0.052	1.025 ± 0.0071
NCCCC(O)(P(=O)(O)O)P(=O)(O)O	0.98 ± 0.028	0.974 ± 0.12	0.963 ± 0.0042	0.974 ± 0.12	1.02 ± 0.03
O=C(O)c1ccc(S(=O)(=O)N(Cl)Cl)cc1	0.936 ± 0.027	1 ± 0.028	0.8755 ± 0.0078	0.937 ± 0.052	0.876 ± 0.03
C[C@H]1c2cccc(O)c2C(=O)C2=C(O)[C@]3(O)C(=O)C(C(N)=O)=C(O)[C@@H](N(C)C)[C@@H]3[C@@H](O)[C@@H]21	0.942 ± 0.096	0.964 ± 0.033	0.975 ± 0.0028	0.967 ± 0.23	1.03 ± 0.18
O=C(O)c1cc2ccccc2[nH]1 [Indol-2-carboxylic acid]	0.972 ± 0.097	0.92 ± 0.016	0.9215 ± 0.0064	0.8775 ± 0.005	0.955 ± 0.042
Cn1nnnc1SCC1=C(C(=O)O)N2C(=O)[C@@H](NC(=O)[C@H](O)c3ccccc3)[C@H]2SC1	1.05 ± 0.064	0.949 ± 0.03	1.01 ± 0.037	0.878 ± 0.03	0.989 ± 0.072
O=c1cc(-c2ccccc2)oc2cc(O)cc(O)c12	1.01	1.02 ± 0.035	1.02 ± 0.045	1.03 ± 0.23	1.09 ± 0.064
O=C(O)c1cc(O)c(=O)c2c(O)c(O)ccc2c1	1.02 ± 0.028	1.04 ± 0.12	1.01 ± 0.035	1.05 ± 0.035	1.02 ± 0.021
